Where “and” joins values, the source holds several entries; their conditions need not be identical. Identical values can stand only once. Counter-ions that a name gives are not always drawn. Values without a mark were called inactive.
Test system: Plasmodium falciparum NF54/iGP1_RE9H ulg8 stage V gametocytes
Assay: gametocyte viability (luciferase signal relative to DMSO control) (% of DMSO control); higher = less gametocytocidal activity, active = 50 or less
Conditions: exposure time: 72 h
Summary of the method: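 Compounds from 10 mM DMSO stocks were spotted at nanolitre scale into 96-well plates, and day-12 stage V NF54/iGP1_RE9Hulg8 gametocytes (~2.5% gametocytemia, 3% hematocrit; medium with 0.5% Albumax II) were added to reach 10 µM or 1 µM, one well per concentration. The plates were kept at 37 °C for 72 h. Luminescence was then read on an IVIS Lumina II after mixing 90 µl of culture with 10 µl D-luciferin (30 mg/ml). Viability values are relative to the plate's mean DMSO vehicle signal.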

Structure (SMILES) | gametocyte viability (concentration: 1 µM) | gametocyte viability (concentration: 10 µM)
COc1cc(Nc2ncc(F)c(Nc3ccc4c(n3)NC(=O)C(C)(C)O4)n2)cc(OC)c1OC [R406(free base)] | 96.3 | 103
OCCn1cc(-c2cnc3nnn(Cc4ccc5ncccc5c4)c3n2)cn1 | 93.3 | 98.6
Cn1cc(-c2cnn3c(N)c(Br)c([C@@H]4CCCNC4)nc23)cn1 | 114 | 85.8
CC(C)CC(=O)Nc1n[nH]c2c1CN(C(=O)C1CCN(C)CC1)C2(C)C | 96.4 | 110
CC(C)(C)Cn1c(N)nc2ccc(-c3[nH]c(C(C)(C)C)nc3-c3ccc(F)cc3)nc21 | 97.8 | 105
C#Cc1cccc(Nc2ncnc3cc(OCCOC)c(OCCO)cc23)c1 [OSI-420 (Desmethyl Erlotinib)] | 92.8 | 97
CN1CC[C@H](c2c(O)cc(O)c3c(=O)cc(-c4ccccc4Cl)oc23)[C@H](O)C1 [Flavopiridol hydrochloride] | 106 | 111
Cc1ccc(-n2nc(C(C)(C)C)cc2NC(=O)Nc2ccc(OCCN3CCOCC3)c3ccccc23)cc1 [BIRB 796 (Doramapimod)] | 96 | 98.8
CC(C)(C)c1cc(C=C(C#N)C(N)=S)cc(C(C)(C)C)c1O | 103 | 102
N#CC(=C(/N)Sc1ccccc1N)/C(C#N)=C(\N)Sc1ccccc1N | 94.3 | 95.9
O=c1ncn2nc(Sc3ccc(F)cc3F)ccc2c1-c1c(Cl)cccc1Cl | 95.2 | 103
O=C(O)c1cc(N(Cc2ccccc2O)Cc2cc(O)ccc2O)ccc1O [Lavendustin A] | 98.5 | 99.4
CS(=O)(=O)N1CCN(Cc2cc3nc(-c4cccc5[nH]ncc45)nc(N4CCOCC4)c3s2)CC1 | 97.2 | 108
COc1cc2nccc(Oc3ccc(NC(=O)C4(C(=O)Nc5ccc(F)cc5)CC4)cc3)c2cc1OC [XL-184 free base (Cabozantinib)] | 100 | 83.1
COc1ccc2c3n(c(=NC(=O)c4cccnc4)nc2c1OC)CCN3 | 94.4 | 101
CC[C@H](CO)Nc1nc(NCc2ccccc2)c2ncn(C(C)C)c2n1 [Roscovitine] | 107 | 105
O=C(Nc1c[nH]nc1-c1nc2ccc(CN3CCOCC3)cc2[nH]1)NC1CC1 | 131 | 113
COc1cc(Nc2ncc(F)c(Nc3ccc4c(n3)N(COP(=O)(O)O)C(=O)C(C)(C)O4)n2)cc(OC)c1OC | 95.1 | 101
CC(C)(C)c1cc(NC(=O)Nc2ccc(-c3cn4c(n3)sc3cc(OCCN5CCOCC5)ccc34)cc2)no1 [Quizartinib (AC220)] | 97.7 | 85.9
NC(=O)c1ccc(-c2nc(-c3ccccn3)c(-c3ccc4c(c3)OCO4)[nH]2)cc1 | 101 | 125
C[C@@H]1CCN(C(=O)CC#N)C[C@@H]1N(C)c1ncnc2[nH]ccc12 | 107 | 110
O=C1C(c2c(O)[nH]c3ccccc23)=Nc2ccccc21 [Indirubin] | 104 and 100 | 113 and 97.3
N#C/C(=C\c1ccc(O)c(O)c1)C(N)=O | 93.5 | 98
Cn1cnc(-c2cc3nccc(Oc4ccc(NC(=S)NC(=O)Cc5ccccc5)cc4F)c3s2)c1 | 90.2 | 93.5
Cc1nc(NC(=O)N2CCC[C@H]2C(N)=O)sc1-c1csc(C(C)(C)C)n1 | 101 | 92.9
O=C1NC(=O)/C(=C/c2ccc3nccc(-c4ccncc4)c3c2)S1 | 101 | 103
CN(C)Cc1cccc(N=C(c2ccccc2)c2c(O)[nH]c3cc(C(=O)N(C)C)ccc23)c1 | 116 | 121
Cc1ccc(C(=O)Nc2ccc(CN3CCN(C)CC3)c(C(F)(F)F)c2)cc1C#Cc1cnc2cccnn12 | 111 | 130
N#CCNC(=O)c1ccc(-c2ccnc(Nc3ccc(N4CCOCC4)cc3)n2)cc1 | 98.5 | 97.1

Source: the supplement of paper PMC12297408
